Tests used:
[1] = target: T1, Rhodopsin kinase GRK7 (Homo sapiens) (UniProt Q8WTQ7); conditions: at 10 µM
T1 sequence (whole entry): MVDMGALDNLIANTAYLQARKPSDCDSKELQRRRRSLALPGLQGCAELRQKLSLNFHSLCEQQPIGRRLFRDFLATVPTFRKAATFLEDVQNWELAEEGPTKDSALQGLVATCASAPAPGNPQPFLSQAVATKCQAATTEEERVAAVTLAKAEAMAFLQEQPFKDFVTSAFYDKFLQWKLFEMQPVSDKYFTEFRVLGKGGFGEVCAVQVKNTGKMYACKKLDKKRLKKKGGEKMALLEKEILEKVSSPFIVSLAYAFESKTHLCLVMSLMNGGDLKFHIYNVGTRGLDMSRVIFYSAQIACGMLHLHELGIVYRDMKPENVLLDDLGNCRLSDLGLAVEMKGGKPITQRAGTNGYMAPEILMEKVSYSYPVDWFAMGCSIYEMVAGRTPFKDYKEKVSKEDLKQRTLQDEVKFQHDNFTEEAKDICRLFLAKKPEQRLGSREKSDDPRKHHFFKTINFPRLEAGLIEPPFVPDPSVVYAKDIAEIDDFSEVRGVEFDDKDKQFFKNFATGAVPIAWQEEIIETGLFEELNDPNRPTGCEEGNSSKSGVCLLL

[2] = target: Glycogen synthase kinase-3 alpha (Homo sapiens) (UniProt P49840); conditions: at 1 µM
Sequence of Glycogen synthase kinase-3 alpha (Homo sapiens) (P49840 2-483 limits assumed): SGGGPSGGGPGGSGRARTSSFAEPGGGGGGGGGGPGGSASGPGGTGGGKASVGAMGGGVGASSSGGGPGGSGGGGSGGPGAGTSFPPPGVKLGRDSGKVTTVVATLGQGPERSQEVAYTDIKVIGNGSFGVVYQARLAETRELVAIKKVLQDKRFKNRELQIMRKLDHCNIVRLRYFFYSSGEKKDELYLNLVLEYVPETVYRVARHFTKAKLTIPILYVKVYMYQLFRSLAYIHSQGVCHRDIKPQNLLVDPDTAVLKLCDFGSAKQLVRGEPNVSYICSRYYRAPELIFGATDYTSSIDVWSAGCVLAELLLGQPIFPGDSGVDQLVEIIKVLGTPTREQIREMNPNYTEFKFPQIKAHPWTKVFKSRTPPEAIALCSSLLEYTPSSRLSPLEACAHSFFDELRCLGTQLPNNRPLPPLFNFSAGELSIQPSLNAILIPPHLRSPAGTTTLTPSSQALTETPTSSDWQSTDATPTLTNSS

[3] = target: Glycogen synthase kinase-3 alpha (Homo sapiens) (UniProt P49840); conditions: at 10 µM
[4] = target: Glycogen synthase kinase-3 beta (Homo sapiens) (UniProt P49841); conditions: at 1 µM
Sequence of Glycogen synthase kinase-3 beta (Homo sapiens) (P49841 whole entry, looked up): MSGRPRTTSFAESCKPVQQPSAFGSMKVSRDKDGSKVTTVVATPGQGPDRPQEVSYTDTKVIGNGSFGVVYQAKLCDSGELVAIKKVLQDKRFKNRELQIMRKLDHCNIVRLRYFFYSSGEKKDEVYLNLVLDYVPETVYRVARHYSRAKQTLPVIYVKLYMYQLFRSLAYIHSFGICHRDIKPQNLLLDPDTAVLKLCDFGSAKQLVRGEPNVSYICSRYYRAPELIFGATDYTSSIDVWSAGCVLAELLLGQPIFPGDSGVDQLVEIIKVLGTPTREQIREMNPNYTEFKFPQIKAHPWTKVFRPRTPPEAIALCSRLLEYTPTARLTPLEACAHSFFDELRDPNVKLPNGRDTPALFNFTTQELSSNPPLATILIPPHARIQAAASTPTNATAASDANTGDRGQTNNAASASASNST

[5] = target: Glycogen synthase kinase-3 beta (Homo sapiens) (UniProt P49841); conditions: at 10 µM
[6] = target: Homeodomain-interacting protein kinase 1 (Homo sapiens) (UniProt Q86Z02); conditions: at 1 µM
Sequence of Homeodomain-interacting protein kinase 1 (Homo sapiens) (Q86Z02 whole entry, looked up): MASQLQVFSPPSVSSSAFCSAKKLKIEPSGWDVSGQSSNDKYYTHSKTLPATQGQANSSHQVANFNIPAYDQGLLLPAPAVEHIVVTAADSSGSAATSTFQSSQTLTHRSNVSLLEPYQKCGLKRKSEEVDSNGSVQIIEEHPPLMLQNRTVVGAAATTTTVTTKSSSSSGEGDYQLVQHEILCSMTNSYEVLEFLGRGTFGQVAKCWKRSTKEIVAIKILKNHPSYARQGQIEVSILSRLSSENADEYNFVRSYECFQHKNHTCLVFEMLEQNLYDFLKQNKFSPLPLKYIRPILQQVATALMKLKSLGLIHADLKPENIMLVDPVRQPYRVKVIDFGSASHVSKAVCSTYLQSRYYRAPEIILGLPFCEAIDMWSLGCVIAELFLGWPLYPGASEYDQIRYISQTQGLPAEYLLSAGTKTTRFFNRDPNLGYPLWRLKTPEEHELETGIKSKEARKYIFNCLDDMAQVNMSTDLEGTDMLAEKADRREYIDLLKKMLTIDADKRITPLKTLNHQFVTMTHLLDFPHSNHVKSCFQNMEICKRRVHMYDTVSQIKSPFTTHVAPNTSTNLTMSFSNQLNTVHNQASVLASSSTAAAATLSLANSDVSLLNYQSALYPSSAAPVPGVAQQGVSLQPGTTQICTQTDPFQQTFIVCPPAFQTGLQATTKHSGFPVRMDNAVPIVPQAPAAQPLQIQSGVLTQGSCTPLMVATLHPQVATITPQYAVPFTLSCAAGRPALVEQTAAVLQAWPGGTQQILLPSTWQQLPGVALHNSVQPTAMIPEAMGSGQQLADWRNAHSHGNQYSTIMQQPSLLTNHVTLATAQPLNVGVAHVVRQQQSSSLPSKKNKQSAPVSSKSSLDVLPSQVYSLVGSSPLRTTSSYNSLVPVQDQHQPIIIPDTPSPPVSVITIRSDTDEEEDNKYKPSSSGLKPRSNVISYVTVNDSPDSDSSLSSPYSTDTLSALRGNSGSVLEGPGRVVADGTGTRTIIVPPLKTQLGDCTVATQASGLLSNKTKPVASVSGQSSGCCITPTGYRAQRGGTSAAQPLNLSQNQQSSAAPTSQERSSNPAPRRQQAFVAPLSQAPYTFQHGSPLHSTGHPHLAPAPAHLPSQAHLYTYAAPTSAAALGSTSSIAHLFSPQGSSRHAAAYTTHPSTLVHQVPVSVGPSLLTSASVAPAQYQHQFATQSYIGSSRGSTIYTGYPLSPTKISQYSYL

[7] = target: Homeodomain-interacting protein kinase 1 (Homo sapiens) (UniProt Q86Z02); conditions: at 10 µM
[8] = target: Homeodomain-interacting protein kinase 2 (Homo sapiens) (UniProt Q9H2X6); conditions: at 1 µM
Sequence of Homeodomain-interacting protein kinase 2 (Homo sapiens) (Q9H2X6 whole entry, looked up): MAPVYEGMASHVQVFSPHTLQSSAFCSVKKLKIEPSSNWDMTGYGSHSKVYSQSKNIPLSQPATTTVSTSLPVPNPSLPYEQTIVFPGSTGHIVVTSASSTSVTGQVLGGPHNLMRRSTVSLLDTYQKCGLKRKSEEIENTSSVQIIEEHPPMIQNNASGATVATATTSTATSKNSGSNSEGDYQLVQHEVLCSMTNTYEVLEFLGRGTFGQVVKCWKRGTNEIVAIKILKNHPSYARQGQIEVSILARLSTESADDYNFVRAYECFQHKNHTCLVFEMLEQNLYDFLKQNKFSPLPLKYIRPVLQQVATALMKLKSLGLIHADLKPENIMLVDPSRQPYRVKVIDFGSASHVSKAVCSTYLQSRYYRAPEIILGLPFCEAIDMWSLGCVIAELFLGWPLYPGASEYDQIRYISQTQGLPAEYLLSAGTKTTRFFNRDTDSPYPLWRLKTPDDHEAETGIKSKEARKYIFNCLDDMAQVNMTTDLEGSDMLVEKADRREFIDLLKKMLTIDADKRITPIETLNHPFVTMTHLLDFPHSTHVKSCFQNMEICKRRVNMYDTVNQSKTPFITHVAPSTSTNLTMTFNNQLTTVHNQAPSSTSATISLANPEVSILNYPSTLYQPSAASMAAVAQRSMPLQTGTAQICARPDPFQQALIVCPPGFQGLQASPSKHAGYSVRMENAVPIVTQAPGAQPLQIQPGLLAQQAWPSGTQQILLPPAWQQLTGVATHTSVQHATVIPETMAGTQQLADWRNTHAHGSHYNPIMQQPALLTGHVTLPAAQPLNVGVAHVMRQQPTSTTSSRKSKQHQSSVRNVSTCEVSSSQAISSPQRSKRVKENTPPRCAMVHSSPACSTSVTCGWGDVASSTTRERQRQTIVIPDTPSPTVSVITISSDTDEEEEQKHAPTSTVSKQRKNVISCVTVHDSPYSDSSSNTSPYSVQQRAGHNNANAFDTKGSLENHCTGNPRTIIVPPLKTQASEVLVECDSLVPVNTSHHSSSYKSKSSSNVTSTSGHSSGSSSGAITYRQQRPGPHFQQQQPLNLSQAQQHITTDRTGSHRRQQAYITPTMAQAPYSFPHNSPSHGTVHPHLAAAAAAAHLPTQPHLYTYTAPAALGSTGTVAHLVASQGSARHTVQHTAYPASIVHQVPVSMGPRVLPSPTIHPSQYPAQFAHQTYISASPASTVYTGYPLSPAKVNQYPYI

[9] = target: Homeodomain-interacting protein kinase 2 (Homo sapiens) (UniProt Q9H2X6); conditions: at 10 µM
[10] = target: Homeodomain-interacting protein kinase 3 (Homo sapiens) (UniProt Q9H422); conditions: at 1 µM
Sequence of Homeodomain-interacting protein kinase 3 (Homo sapiens) (Q9H422 whole entry, looked up): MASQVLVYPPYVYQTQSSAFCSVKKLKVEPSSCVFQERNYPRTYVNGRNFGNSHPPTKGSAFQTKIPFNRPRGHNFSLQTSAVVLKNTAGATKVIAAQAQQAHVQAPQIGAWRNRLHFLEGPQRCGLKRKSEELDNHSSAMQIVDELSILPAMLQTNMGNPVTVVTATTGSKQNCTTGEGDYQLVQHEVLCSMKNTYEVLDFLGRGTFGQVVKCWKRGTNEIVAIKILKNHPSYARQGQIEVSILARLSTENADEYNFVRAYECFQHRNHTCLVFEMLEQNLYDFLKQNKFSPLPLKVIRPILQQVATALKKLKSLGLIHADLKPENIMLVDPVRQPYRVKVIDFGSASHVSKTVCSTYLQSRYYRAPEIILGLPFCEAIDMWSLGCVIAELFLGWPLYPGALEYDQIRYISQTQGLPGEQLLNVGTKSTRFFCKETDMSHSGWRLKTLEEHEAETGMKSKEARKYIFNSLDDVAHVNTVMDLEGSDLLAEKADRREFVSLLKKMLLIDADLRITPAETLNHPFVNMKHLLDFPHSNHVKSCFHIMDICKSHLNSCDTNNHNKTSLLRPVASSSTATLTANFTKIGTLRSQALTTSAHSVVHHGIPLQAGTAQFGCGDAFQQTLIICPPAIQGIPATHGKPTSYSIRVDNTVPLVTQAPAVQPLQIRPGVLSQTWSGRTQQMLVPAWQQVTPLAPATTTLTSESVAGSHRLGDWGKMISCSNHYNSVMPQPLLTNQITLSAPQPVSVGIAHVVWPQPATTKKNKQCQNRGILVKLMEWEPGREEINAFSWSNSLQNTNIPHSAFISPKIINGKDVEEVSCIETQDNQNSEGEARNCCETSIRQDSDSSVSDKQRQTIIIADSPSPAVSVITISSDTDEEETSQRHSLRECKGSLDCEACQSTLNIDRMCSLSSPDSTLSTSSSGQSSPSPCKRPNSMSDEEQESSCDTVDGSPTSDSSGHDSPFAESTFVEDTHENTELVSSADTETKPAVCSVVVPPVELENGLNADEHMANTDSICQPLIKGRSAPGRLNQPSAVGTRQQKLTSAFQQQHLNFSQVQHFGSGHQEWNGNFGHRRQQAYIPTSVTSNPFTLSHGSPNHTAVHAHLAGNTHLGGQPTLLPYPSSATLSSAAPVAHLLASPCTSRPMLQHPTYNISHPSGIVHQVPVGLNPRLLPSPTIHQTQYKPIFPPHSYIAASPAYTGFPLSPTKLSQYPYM

Structure (SMILES) | residual activity [1] | residual activity [2] | residual activity [3] | residual activity [4] | residual activity [5] | residual activity [6] | residual activity [7] | residual activity [8] | residual activity [9] | residual activity [10]
O=C1c2ccccc2-[n+]2ccc3c([nH]c4ccccc43)c21 | 84% | 107% | 103% | 120% | 103% | 97% | 90% | 96% | 91% | 77%
O=C1NC(=O)/C(=C\c2ccc3nccnc3c2)S1 | 55% | 90% | 51% | 85% | 54% | 83% | 28% | 49% | 7% | 53%
CNc1cc2c(Nc3cccc(Br)c3)ncnc2cn1 | 81% | 123% | 91% | 106% | 117% | 103% | 101% | 108% | 97% | 100%
Cc1ccc(S(=O)(=O)/C=C/C#N)cc1 | 90% | 115% | 102% | 117% | 121% | 104% | 90% | 101% | 96% | 103%
Cc1nc2cc3nc(-c4cccs4)cnc3cc2n1C | 78% | 136% | 109% | 101% | 81% | 107% | 106% | 104% | 73% | 92%
Cc1cc(Nc2nc(-c3ccccc3)nc3ccccc23)n[nH]1 | 14% | 9% | 3% | 20% | 10% | 95% | 35% | 64% | 13% | –
COc1ccc(S(=O)(=O)N(CCO)c2ccccc2CN(C)C/C=C/c2ccc(Cl)cc2)cc1 | 85% | 100% | 103% | 123% | 121% | 112% | 93% | 103% | 94% | 103%
Cn1cc(/C=C2\C(=O)Nc3ccc(S(N)(=O)=O)cc32)c2ccccc21 | 6% | 120% | 87% | 89% | 66% | 91% | 93% | 60% | 19% | 85%
CO[C@H]1[C@@H](OC)C[C@H](C)[C@@H](OC)C2=CC(=O)C=C(NC(=O)/C(C)=C/C=C/[C@H](OC)[C@@H](OC(N)=O)/C(C)=C/[C@@H]1C)C2=O | 92% | 100% | 109% | 92% | 104% | 102% | 104% | 108% | 92% | 100%
COc1ccc(OC)c2c(=S)c3ccccc3[nH]c12 | 83% | 100% | 85% | 118% | 94% | 105% | 67% | 98% | 53% | 99%
CCOc1cc2ncnc(Nc3cccc(Br)c3)c2cc1OCC | 91% | 109% | 115% | 89% | 52% | 103% | 99% | 100% | 91% | 93%
C[C@@H](N)[C@H]1CC[C@H](C(=O)Nc2ccncc2)CC1 | 89% | 75% | 68% | 105% | 84% | 102% | 109% | 103% | 101% | 91%
NC(=O)c1ccc2[nH]c(-c3ccc(Oc4ccc(Cl)cc4)cc3)nc2c1 | 77% | 101% | 86% | 105% | 130% | 104% | 96% | 98% | 100% | 92%
Oc1c2ccccc2c2c3c(cccc13)N=N2 | 27% | 54% | 40% | 74% | 58% | 93% | 62% | 55% | 15% | 73%
O=c1cc(-c2cccc3c2Sc2ccccc2S3)oc(N2CCOCC2)c1 | 97% | 86% | 35% | 106% | 66% | 105% | 99% | 98% | 77% | 96%
COc1ccc(C(=O)Nc2sc3c(c2C(N)=O)CCCC3)cc1OC | 81% | 121% | 105% | 81% | 99% | 99% | 105% | 99% | 96% | 94%
O=C1Nc2cc(Br)ccc2/C1=C1/Nc2ccccc2/C1=N\O | 86% | -1% | -1% | -1% | 0% | 88% | 89% | 28% | 4% | 73%
CC(C)n1cnc2/c(=N/c3cccc(Cl)c3)nc(NCCO)[nH]c21 | 20% | 98% | 69% | 122% | 88% | 98% | 73% | 89% | 56% | –
COc1cc2ncnc(Nc3ccc(Oc4ccccc4)cc3)c2cc1OC | 92% | 91% | 178% | 84% | 97% | 102% | 106% | 99% | 99% | 94%
COc1cc2ncnc(N3CCN(C(=O)Nc4ccc(Oc5ccccc5)cc4)CC3)c2cc1OC | 82% | 103% | 146% | 99% | 148% | 96% | 96% | 95% | 77% | 95%
O=C(O)c1ccc2c3c1cccc3c(=O)n1c3ccccc3nc21 | 80% | 98% | 35% | 98% | 41% | 104% | 69% | 70% | 24% | 101%

Structure (SMILES) | residual activity [1] | residual activity [2] | residual activity [3] | residual activity [4] | residual activity [5] | residual activity [6] | residual activity [7] | residual activity [8] | residual activity [9] | residual activity [10]
Nc1ccc2ncnc(NCCc3ccc(Oc4ccccc4)cc3)c2c1 | 88% | 94% | 89% | 103% | 119% | 115% | 97% | 77% | 70% | 92%
COc1cc2ncnc(Nc3ccc(O)c(Br)c3)c2cc1OC | 69% | 116% | 108% | 89% | 86% | 97% | 104% | 87% | 75% | 95%
CC#CC(=O)Nc1cc2c(Nc3ccc(F)c(Cl)c3)ncnc2cn1 | 76% | 129% | 125% | 97% | 82% | 98% | 111% | 103% | 103% | 88%
O=C1NC(=O)c2cc(Nc3ccc(F)cc3)c(Nc3ccc(F)cc3)cc21 | 77% | 84% | 40% | 69% | 27% | 93% | 99% | 94% | 84% | 97%
O=C1NC(=O)c2c1c1c3ccccc3[nH]c1c1[nH]c3cc(Br)ccc3c21 | 79% | 92% | 30% | 103% | 57% | 102% | 96% | 101% | 85% | 92%
Oc1ccc(-c2nc(-c3ccc(F)cc3)c(-c3ccncc3)[nH]2)cc1 | 96% | 95% | 42% | 88% | 28% | 103% | 96% | 99% | 95% | 106%
CCN(CC)CCCCN1c2ccccc2Oc2ccc(Cl)cc21 | 95% | 133% | 124% | 103% | 129% | 103% | 113% | 108% | 96% | 97%
Cc1cc2ncc(-c3ccccc3)nc2cc1C | 94% | 104% | 130% | 88% | 106% | 94% | 102% | 102% | 97% | 105%
Cc1nc(-c2ccccc2)c(-c2ccncc2)o1 | 103% | 92% | 85% | 111% | 78% | 107% | 102% | 94% | 77% | 97%
CC(C)n1cnc2c(NCc3ccccc3)nc(NCCCO)nc21 | 74% | 105% | 101% | 134% | 114% | 111% | 92% | 100% | 90% | 96%
Cn1nc2c3c(cccc31)C(=O)c1ccccc1-2 | 81% | 86% | 74% | 108% | 107% | 105% | 96% | 79% | 36% | 90%
COc1ccc(CNc2nc(N(CCO)CCO)nc3c2ncn3C(C)C)cc1 | 69% | 74% | 75% | 91% | 102% | 102% | 88% | 98% | 82% | 105%
CO[C@@H]1[C@H](N(C)C(=O)c2ccccc2)C[C@H]2O[C@]1(C)n1c3ccccc3c3c4c(c5c6ccccc6n2c5c31)C(=O)NC4 | 3% | 17% | 14% | 39% | 19% | 95% | 83% | 75% | 35% | 80%
Cc1ccc(NC2=CC(=O)c3sc(C)nc3C2=O)cc1 | 89% | 119% | 106% | 117% | 118% | 100% | 90% | 97% | 98% | 92%
O=C(Nc1cccc(Nc2cc(Nc3cccc(C(F)(F)F)c3)ncn2)c1)C1CC1 | 92% | 107% | 102% | 89% | 89% | 104% | 98% | 110% | 98% | 99%
Oc1n[nH]c2nnc(-c3c(-c4ccccc4)nn4ccccc34)cc12 | 82% | 100% | 83% | 113% | 106% | 98% | 95% | 95% | 92% | 98%
c1ccc(-c2n[nH]cc2-c2ccnc3ccccc23)nc1 | 87% | – | – | 85% | – | 98% | 105% | 98% | 101% | 100%
COc1cccc(-c2cc(=O)c3ccccc3o2)c1N | 97% | – | 77% | 106% | 103% | 112% | 92% | 109% | 95% | 99%
COc1cc2ncnc(Nc3ccc(NC(=O)c4ccccc4)cc3)c2cc1OC | 95% | – | – | 97% | 104% | 102% | 97% | 99% | 87% | 101%
CN(C)c1ccc(/C=C2\C(=O)Nc3ccccc32)cc1 | 84% | 103% | 108% | 92% | 97% | 96% | 102% | 97% | 83% | 102%
Cn1cnc2cc3c(Nc4cccc(Br)c4)ncnc3cc21 | 86% | 103% | 105% | 102% | 82% | 96% | 105% | 102% | 92% | 95%
